Measurements: PubChem BioAssay (NCI)
Compounds without any hit were thinned out: in the full panel of roughly 83,000, 20% have a hit.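 A percent growth of 40 corresponds to 60% growth inhibition; 0 means no net growth; -100 means all cells died. Active threshold: below 10.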 Activity calls are given as the source filed them.

Key:
Experiment in all cases: NCI-60 one-dose screen, 48 h (100 = growth as untreated, 0 = no growth, -100 = all killed)
Conditions in all cases: 10 µM unless noted
SK-MEL-2 melanoma = tested on: SK-MEL-2 melanoma
EKVX NSCLC = tested on: EKVX NSCLC
SN12C renal = tested on: SN12C renal
UO-31 renal = tested on: UO-31 renal
TK-10 renal = tested on: TK-10 renal
A498 renal = tested on: A498 renal
CCRF-CEM leukemia = tested on: CCRF-CEM leukemia
MOLT-4 leukemia = tested on: MOLT-4 leukemia
SR leukemia = tested on: SR leukemia
RPMI-8226 leukemia = tested on: RPMI-8226 leukemia
OVCAR-8 ovarian = tested on: OVCAR-8 ovarian
OVCAR-5 ovarian = tested on: OVCAR-5 ovarian
OVCAR-4 ovarian = tested on: OVCAR-4 ovarian
SK-OV-3 ovarian = tested on: SK-OV-3 ovarian
IGROV1 ovarian = tested on: IGROV1 ovarian
OVCAR-3 ovarian = tested on: OVCAR-3 ovarian
HS 578T breast = tested on: HS 578T breast
NCI/ADR-RES ovarian = tested on: NCI/ADR-RES ovarian

Measured: growth

COc1ccc(Cl)cc1NC(=O)c1cc2c([nH]1)-c1nc(NC(=O)C(C)(C)C)sc1CC2
inactive: SK-MEL-2 melanoma 83% | EKVX NSCLC 50.4% | SN12C renal 38.6% | UO-31 renal 58.8% | TK-10 renal 66.6% | A498 renal 79.2% | CCRF-CEM leukemia 52% | MOLT-4 leukemia 58.6% | SR leukemia 28.2% | RPMI-8226 leukemia 83.8% | OVCAR-8 ovarian 26.8% | OVCAR-5 ovarian 108% | OVCAR-4 ovarian 57% | SK-OV-3 ovarian 82.1% | IGROV1 ovarian 65.3% | OVCAR-3 ovarian 32.8% | HS 578T breast 44% | NCI/ADR-RES ovarian 40.9%

COc1ccc(NC(=O)Nc2ccc(-c3ccc(OC)c(OC)c3)nc2C)cc1
inactive: SK-MEL-2 melanoma 79.6% | EKVX NSCLC 91.1% | SN12C renal 64.4% | UO-31 renal 81.7% | TK-10 renal 60.4% | A498 renal 71.9% | CCRF-CEM leukemia 97.2% | MOLT-4 leukemia 85.6% | SR leukemia 57.3% | RPMI-8226 leukemia 83.8% | OVCAR-8 ovarian 47.4% | OVCAR-5 ovarian 98% | OVCAR-4 ovarian 29.5% | SK-OV-3 ovarian 74.8% | IGROV1 ovarian 77.1% | OVCAR-3 ovarian 102% | HS 578T breast 40% | NCI/ADR-RES ovarian 85%

COc1cc(Cn2cc3c(c2)-c2onc(CO)c2CC3)cc(OC)c1OC
inactive: SK-MEL-2 melanoma 90.2% | EKVX NSCLC 90.3% | SN12C renal 94.3% | UO-31 renal 68.4% | TK-10 renal 96.4% | A498 renal 97.5% | CCRF-CEM leukemia 91.3% | MOLT-4 leukemia 95.8% | SR leukemia 71.8% | RPMI-8226 leukemia 79.1% | OVCAR-8 ovarian 98.7% | OVCAR-5 ovarian 103% | OVCAR-4 ovarian 98% | SK-OV-3 ovarian 112% | IGROV1 ovarian 96.6% | OVCAR-3 ovarian 99.4% | HS 578T breast 80.3% | NCI/ADR-RES ovarian 93.8%

Cc1ccc2c(c1)Nc1ccc(C)cc1C2(C)C
inactive: SK-MEL-2 melanoma 88.9% | EKVX NSCLC 87.8% | SN12C renal 103% | UO-31 renal 91.3% | TK-10 renal 102% | A498 renal 118% | CCRF-CEM leukemia 92.8% | MOLT-4 leukemia 73.4% | SR leukemia 88.3% | RPMI-8226 leukemia 85.4% | OVCAR-8 ovarian 103% | OVCAR-5 ovarian 105% | OVCAR-4 ovarian 92.3% | SK-OV-3 ovarian 82.2% | IGROV1 ovarian 106% | OVCAR-3 ovarian 97.7% | HS 578T breast 113% | NCI/ADR-RES ovarian 105%

CCCCCCCCCCCCCCCCCCNCc1ccc(Cl)cc1
active: SK-MEL-2 melanoma -73.3% | EKVX NSCLC -30.2% | SN12C renal -60.8% | UO-31 renal -78.6% | TK-10 renal -65.1% | A498 renal -75.8% | CCRF-CEM leukemia -45.9% | MOLT-4 leukemia -62.1% | SR leukemia -30.1% | RPMI-8226 leukemia -53.9% | OVCAR-8 ovarian -62.7% | OVCAR-5 ovarian -59.5% | OVCAR-4 ovarian -69.1% | SK-OV-3 ovarian -33.1% | IGROV1 ovarian -64.6% | OVCAR-3 ovarian -87.9% | HS 578T breast -48.7% | NCI/ADR-RES ovarian -64.6%

COc1ccc(Cl)cc1NC(=O)c1cc2c(n1C)-c1nc(NC(=O)C(C)C)sc1CC2
inactive: SK-MEL-2 melanoma 64.6% | EKVX NSCLC 91.3% | SN12C renal 94.5% | UO-31 renal 76.7% | TK-10 renal 92% | A498 renal 93.2% | CCRF-CEM leukemia 84.4% | MOLT-4 leukemia 80.2% | SR leukemia 79.1% | RPMI-8226 leukemia 82.7% | OVCAR-8 ovarian 81.8% | OVCAR-5 ovarian 108% | OVCAR-4 ovarian 66% | SK-OV-3 ovarian 82.9% | IGROV1 ovarian 104% | OVCAR-3 ovarian 111% | HS 578T breast 83.4% | NCI/ADR-RES ovarian 90.5%

C=C1C(=O)O[C@H]2[C@H]1CC/C(C(=O)NCCOCCOCC(=O)Nc1ccc(OC)c(C(N)=O)c1O)=C\CC[C@@]1(C)O[C@@H]21
inactive: SK-MEL-2 melanoma 82.1% | EKVX NSCLC 95.7% | SN12C renal 94.3% | UO-31 renal 87.3% | TK-10 renal 76.1% | A498 renal 105% | CCRF-CEM leukemia 64.6% | MOLT-4 leukemia 66.2% | SR leukemia 75.3% | RPMI-8226 leukemia 97.2% | OVCAR-8 ovarian 89.8% | OVCAR-5 ovarian 96.4% | OVCAR-4 ovarian 101% | SK-OV-3 ovarian 91.6% | IGROV1 ovarian 98.8% | OVCAR-3 ovarian 84.3% | HS 578T breast 93% | NCI/ADR-RES ovarian 104%

O=C(O)c1ccc(-n2cc(/C=N/Nc3ccc(F)cc3)c(-c3cccc(C(F)(F)F)c3)n2)cc1
inactive: SK-MEL-2 melanoma 70.1% | EKVX NSCLC 70.8% | SN12C renal 86.9% | UO-31 renal 45.6% | TK-10 renal 91.9% | A498 renal 69% | CCRF-CEM leukemia 33.7% | MOLT-4 leukemia 36.5% | SR leukemia 87% | RPMI-8226 leukemia 47.2% | OVCAR-8 ovarian 78.4% | OVCAR-5 ovarian 78.2% | OVCAR-4 ovarian 92.4% | SK-OV-3 ovarian 94.6% | IGROV1 ovarian 74.8% | OVCAR-3 ovarian 70.8% | HS 578T breast 89.2% | NCI/ADR-RES ovarian 65.2%
